Assay results published in PubChem BioAssay (NCI).
This is part of a sample that, as a whole, favours compounds with a hit. Of some 79,000 tested, about 15% had one in any assay. The source made the active and inactive calls. No stated cut-off is given here; in the data, active means growth inhibition above about 70%; inactive means the rest.

Columns and labels:
[1] = NCI Yeast Anticancer Drug Screen. Data for the wt2 strain (AID 169);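 further: 0% = growth of vehicle-treated yeast cultures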; settings: S. cerevisiae wt2 strain growth inhibition, active compounds read high
Procedure, shortened: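 The panel's yeast strains carry defined changes in DNA repair or cell cycle genes. Each strain is grown with compound, and growth loss is scored relative to vehicle.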

[2] = NCI Yeast Anticancer Drug Screen. Data for the mlh1 strain (AID 171);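 further: 0% = growth of vehicle-treated control cultures of the same strain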; settings: S. cerevisiae mlh1 strain growth inhibition, active compounds read high
Procedure, shortened: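 Inhibition values reflect reduced yeast growth in the presence of compound, referenced to vehicle controls, using a strain chosen for its alteration in DNA repair or cell cycle control.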

[3] = NCI Yeast Anticancer Drug Screen. Data for the sgs1 strain (AID 173);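 further: 0% = growth of vehicle-only control cultures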; settings: S. cerevisiae sgs1 mutant, active compounds read high
Procedure, shortened: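 Vehicle-treated cultures served as reference for growth inhibition of a yeast strain altered in DNA damage repair or cell cycle control after compound exposure.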

[4] = NCI Yeast Anticancer Drug Screen. Data for the mlh1 rad18 strain (AID 175); settings: S. cerevisiae mlh1 rad18 strain growth inhibition, active compounds read high
Procedure, shortened: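 Inhibition values reflect reduced growth of mutant yeast versus vehicle-treated controls following compound exposure; the mutations affect DNA damage repair.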

[5] = NCI Yeast Anticancer Drug Screen. Data for the rad18 strain (AID 177); settings: S. cerevisiae rad18 mutant growth inhibition, active compounds read high
Procedure, shortened: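 Steps: expose repair-mutant yeast to compound; measure growth; express as inhibition relative to vehicle control.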

[6] = NCI Yeast Anticancer Drug Screen. Data for the rad52 strain (AID 147);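 further: 0% = growth of vehicle-treated control cultures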; settings: S. cerevisiae rad52 mutant growth inhibition, active compounds read high
Procedure, shortened: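 Inhibition of yeast growth, referenced to vehicle controls, was the measured output for a strain with defective DNA damage repair.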

[7] = NCI Yeast Anticancer Drug Screen. Data for the wt1 strain (AID 149);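 further: 0% = growth of vehicle-treated wt1 cultures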; settings: S. cerevisiae wt1 strain (SPY 50644) growth inhibition, active compounds read high
Procedure, shortened: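 wt1 strain grown with compound or vehicle; inhibition taken from the growth difference.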

[8] = NCI Yeast Anticancer Drug Screen. Data for the rad50EPP+ strain (AID 151);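 further: 0% = growth of vehicle-treated control cultures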; settings: S. cerevisiae rad50 mutant strain, active compounds read high
Procedure, shortened: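 Genetically defined yeast (rad50EPP+, DNA damage repair alteration) is grown with compound, and inhibition of growth is expressed relative to vehicle-treated controls.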

[9] = NCI Yeast Anticancer Drug Screen. Data for the mgt1 strain (AID 153); settings: S. cerevisiae mgt1 mutant growth inhibition, active compounds read high
Procedure, shortened: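 In the mgt1 strain, test compounds were added and growth inhibition was determined relative to vehicle-treated controls.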

[10] = NCI Yeast Anticancer Drug Screen. Data for the rad50 strain (AID 155);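 further: 0% = growth of vehicle-only cultures of the same strain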; settings: S. cerevisiae rad50 strain growth inhibition, active compounds read high
Procedure, shortened: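 DNA repair mutant yeast, compound exposure, growth read-out; inhibition is taken relative to vehicle.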

[11] = NCI Yeast Anticancer Drug Screen. Data for the mec2-1 strain (AID 157); settings: S. cerevisiae mec2-1 strain, active compounds read high
Procedure, shortened: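 Each compound was tested on mec2-1 yeast, a strain altered in DNA damage repair or cell cycle control. Growth inhibition is reported relative to vehicle.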

[12] = NCI Yeast Anticancer Drug Screen. Data for the rad14 strain (AID 159);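 further: 0% = growth of vehicle-treated control cultures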; settings: S. cerevisiae rad14 strain growth inhibition, active compounds read high
Procedure, shortened: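 DNA repair-defective yeast, compound-exposed; % growth inhibition derived by comparison with vehicle-treated controls.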

[13] = NCI Yeast Anticancer Drug Screen. Data for the sgs1 mgt1 strain (AID 161);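 further: 0% = growth of cultures given vehicle only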; settings: S. cerevisiae sgs1 mgt1 strain, active compounds read high
Procedure, shortened: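 Inhibition of yeast growth, normalised to vehicle-treated controls, is reported for a strain bearing genetic alterations in DNA damage repair.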

[14] = NCI Yeast Anticancer Drug Screen. Data for the CLN2oe strain (AID 163);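 further: 0% = growth of vehicle-only control cultures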; settings: S. cerevisiae CLN2oe strain, active compounds read high
Procedure, shortened: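 First, the altered yeast strain was treated with each compound; second, its growth was measured; finally, inhibition was derived by comparison with vehicle controls.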

[15] = NCI Yeast Anticancer Drug Screen. Data for the cln2 rad14 strain (AID 165);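 further: 0% = growth equal to vehicle treated cultures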; settings: S. cerevisiae cln2 rad14 strain, active compounds read high
Procedure, shortened: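 Test compounds were added to cln2 rad14 yeast cultures; inhibition of growth was then determined by comparison with vehicle treatment.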

[16] = NCI Yeast Anticancer Drug Screen. Data for the bub3 strain (AID 167); settings: S. cerevisiae bub3 mutant strain, active compounds read high
Procedure, shortened: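 In this screen, a yeast mutant lacking normal mitotic checkpoint function is challenged with compound. Relative growth versus vehicle gives the inhibition value.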

[17] = at 5.0 µM (retest, dose inferred, filed as 0.5)
[18] = at 50.0 µM (retest, dose inferred, filed as 5.0)

Measured: growth inhibition

CC(C)C(=O)CC(Sc1ccc(N)cc1)c1ccccc1 (centres undefined)
active: [3]; at 100.0 µM 79% | [4]; [18] 85%
inactive: [1]; at 1.2 µM -2% | [1]; at 3.7 µM -2% | [1]; at 11.0 µM 10% | [1]; at 33.0 µM 47% | [1]; at 100.0 µM 57% | [2]; at 1.2 µM 1% | [2]; at 3.7 µM -2% | [2]; at 11.0 µM 7% | [2]; at 33.0 µM 30% | [2]; at 100.0 µM 48% | [3]; at 1.2 µM 0% | [3]; at 3.7 µM 4% | [3]; at 11.0 µM 22% | [3]; at 33.0 µM 62% | [4]; [17] -19% | [4]; at 50.0 µM 42.5% | [5]; at 1.2 µM -8% | [5]; at 3.7 µM -2% | [5]; at 11.0 µM 12% | [5]; at 33.0 µM 30% | [5]; at 100.0 µM 52%

CCCCCCCCCCCCCCCCCCN(C)C(COC)COP(=O)([O-])OCC[N+](C)(C)C (centres undefined)
inactive: [6]; at 1.2 µM -58% | [6]; at 3.7 µM -67% | [7]; at 1.2 µM -34% | [7]; at 3.7 µM -56% | [8]; at 1.2 µM -33% | [8]; at 3.7 µM 63% | [9]; at 1.2 µM 14% | [9]; at 3.7 µM 8% | [10]; at 1.2 µM -24% | [10]; at 3.7 µM -11% | [10]; [17] 1% | [11]; at 1.2 µM -48% | [11]; at 3.7 µM -46% | [11]; [17] 12% | [11]; at 50.0 µM 23.9% | [12]; at 1.2 µM -69% | [12]; at 3.7 µM -78% | [13]; [17] 3% | [13]; [18] 2% | [14]; at 1.2 µM -39% | [14]; at 3.7 µM -44% | [15]; [17] 13% | [15]; [18] -70% | [15]; at 50.0 µM 8.85% | [16]; at 1.2 µM -23% | [16]; at 3.7 µM -40% | [16]; [17] 14% | [16]; [18] 10% | [1]; at 1.2 µM -41% | [1]; at 3.7 µM -55% | [2]; at 1.2 µM -34% | [2]; at 3.7 µM -54% | [3]; at 1.2 µM -64% | [3]; at 3.7 µM -64% | [4]; [17] 16% | [4]; at 50.0 µM 50% | [5]; at 1.2 µM -64% | [5]; at 3.7 µM -24%
active: [6]; at 11.0 µM 95% | [6]; at 33.0 µM 97% | [6]; at 100.0 µM 97% | [7]; at 11.0 µM 98% | [7]; at 33.0 µM 99% | [7]; at 100.0 µM 98% | [8]; at 11.0 µM 97% | [8]; at 33.0 µM 98% | [8]; at 100.0 µM 98% | [9]; at 11.0 µM 98% | [9]; at 33.0 µM 99% | [9]; at 100.0 µM 98% | [10]; at 11.0 µM 97% | [10]; at 33.0 µM 98% | [10]; [18] 98% | [10]; at 50.0 µM 73.6% | [10]; at 100.0 µM 98% | [11]; at 11.0 µM 97% | [11]; at 33.0 µM 98% | [11]; [18] 99% | [11]; at 100.0 µM 98% | [12]; at 11.0 µM 96% | [12]; at 33.0 µM 98% | [12]; at 100.0 µM 97% | [13]; at 50.0 µM 85.8% | [14]; at 11.0 µM 97% | [14]; at 33.0 µM 98% | [14]; at 100.0 µM 98% | [16]; at 11.0 µM 98% | [16]; at 33.0 µM 98% | [16]; at 50.0 µM 85.2% | [16]; at 100.0 µM 98% | [1]; at 11.0 µM 97% | [1]; at 33.0 µM 98% | [1]; at 100.0 µM 98% | [2]; at 11.0 µM 97% | [2]; at 33.0 µM 98% | [2]; at 100.0 µM 98% | [3]; at 11.0 µM 97% | [3]; at 33.0 µM 98% | [3]; at 100.0 µM 98% | [4]; [18] 98% | [5]; at 11.0 µM 97% | [5]; at 33.0 µM 98% | [5]; at 100.0 µM 98%

CCCCCCCCSC1=C(Cl)C(=O)C(OC)=C(OC)C1=O
inactive: [6]; at 1.2 µM -25% | [6]; at 3.7 µM -19% | [6]; at 11.0 µM 15% | [6]; at 33.0 µM 53% | [7]; at 1.2 µM -55% | [7]; at 3.7 µM -23% | [7]; at 11.0 µM -17% | [7]; at 33.0 µM 0% | [8]; at 1.2 µM -29% | [8]; at 3.7 µM -44% | [8]; at 11.0 µM -1% | [8]; at 33.0 µM 18% | [9]; at 1.2 µM -30% | [9]; at 3.7 µM -41% | [9]; at 11.0 µM -24% | [9]; at 33.0 µM 17% | [10]; at 1.2 µM -25% | [10]; at 3.7 µM -16% | [10]; [17] 25% | [10]; at 11.0 µM -17% | [10]; at 33.0 µM 19% | [10]; [18] 68% | [10]; at 50.0 µM 22.6% | [11]; at 1.2 µM -37% | [11]; at 3.7 µM -30% | [11]; [17] 24% | [11]; at 11.0 µM -4% | [11]; at 33.0 µM 13% | [11]; [18] 68% | [11]; at 50.0 µM 54.1% | [12]; at 1.2 µM -32% | [12]; at 3.7 µM -11% | [12]; at 11.0 µM -14% | [12]; at 33.0 µM 2% | [12]; at 100.0 µM 66% | [13]; [17] 22% | [13]; [18] 10% | [13]; at 50.0 µM 69.1% | [14]; at 1.2 µM -16% | [14]; at 3.7 µM -6% | [14]; at 11.0 µM 21% | [14]; at 33.0 µM 33% | [15]; [17] 13% | [15]; [18] -24% | [15]; at 50.0 µM 35.1% | [16]; at 1.2 µM -40% | [16]; at 3.7 µM -30% | [16]; [17] 20% | [16]; at 11.0 µM -43% | [16]; at 33.0 µM -15% | [16]; [18] 6% | [16]; at 50.0 µM 59% | [16]; at 100.0 µM 57% | [1]; at 1.2 µM -31% | [1]; at 3.7 µM -19% | [1]; at 11.0 µM -46% | [1]; at 33.0 µM -11% | [2]; at 1.2 µM -38% | [2]; at 3.7 µM -31% | [2]; at 11.0 µM 6% | [2]; at 33.0 µM 27% | [3]; at 1.2 µM -42% | [3]; at 3.7 µM -27% | [3]; at 11.0 µM 8% | [3]; at 33.0 µM 3% | [4]; [17] 36% | [5]; at 1.2 µM -15% | [5]; at 3.7 µM -26% | [5]; at 11.0 µM 1% | [5]; at 33.0 µM 58%
active: [6]; at 100.0 µM 87% | [7]; at 100.0 µM 88% | [8]; at 100.0 µM 73% | [9]; at 100.0 µM 85% | [10]; at 100.0 µM 83% | [11]; at 100.0 µM 80% | [14]; at 100.0 µM 80% | [1]; at 100.0 µM 87% | [2]; at 100.0 µM 78% | [3]; at 100.0 µM 80% | [4]; [18] 84% | [4]; at 50.0 µM 79.3% | [5]; at 100.0 µM 85%
